Inconclusive results are not listed. Calls of active or inactive are those of the source. The calls were made as follows, unless noted: active = hit-call score of the fitted dose curve at least 0.9, where 1 is the maximum; inconclusive = response in the unintended direction; inactive = score below 0.9.
How the values were obtained:
[1] = ATG_VDRE_CIS: Attagene CIS-FACTORIAL HepG2 Assay for human Vitamin D Receptor Element (VDRE) (AID 2282968; active = hit-call score of the fitted dose curve at least 0.9, where 1 is the maximum; inactive = score below 0.9); details: HepG2 VDRE cis-reporter transcription, actives raise or lower the signal
Procedure, shortened: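 Transiently transfected HepG2 cells carrying cis-regulated reporter transcription units were exposed for 24 h. Reporter mRNA was measured by RT-PCR with fluorescent labelling and capillary electrophoresis, and fitted in both directions against DMSO.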

[2] = molecular target: Estrogen receptor (Homo sapiens) (UniProt P03372); assay: ATG_ERa_TRANS: Attagene TRANS-FACTORIAL HepG2 Assay for human Estrogen Receptor alpha (ERa) (AID 2282970); details: HepG2 Attagene TRANS ERa GAL4 reporter, mRNA
Procedure, shortened: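 HepG2 cells transiently transfected with multiplexed GAL4-UAS reporter units; ERa activity read via exogenous chimeric NR-Gal4 protein. After 24 hour compound exposure, reporter mRNA measured by RT-PCR with 6-FAM labelling and capillary electrophoresis; gain-of-signal fitted relative to DMSO.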

[3] = molecular target: X-box-binding protein 1 (Homo sapiens) (UniProt P17861); assay: ATG_Xbp1_CIS: Attagene CIS-FACTORIAL HepG2 Assay for human X-box Binding Protein 1 (XBP1) (AID 2282972; active = hit-call score of the fitted dose curve at least 0.9, where 1 is the maximum; inactive = score below 0.9); details: HepG2 XBP1 cis-element reporter, Attagene multiplex; actives raise or lower the signal
Procedure, shortened: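 HepG2 cells transiently transfected with cis-regulated multiple reporter transcription units; endogenous transcription factor activity measured 24 hours after chemical dosing. Reporter mRNA quantified by RT-PCR, 6-FAM primer extension, HpaI digestion and capillary electrophoresis; bidirectional fitting versus DMSO.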

[4] = ATG_M_19_TRANS: Attagene TRANS-FACTORIAL HepG2 Assay for M19 Transcription Factor (Internal Marker) (AID 2282974); details: HepG2 Attagene TRANS-FACTORIAL M19 internal marker reporter
Procedure, shortened: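 HepG2 transiently transfected with GAL4-UAS multiplex reporter constructs, exposed 24 h; reporter RNA quantified by RT-PCR, 6-FAM labeling, HpaI digestion and capillary electrophoresis; internal background marker fitted upward versus DMSO.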

[5] = molecular target: Bile acid receptor (Homo sapiens) (UniProt Q96RI1); assay: ATG_FXR_TRANS: Attagene TRANS-FACTORIAL HepG2 Assay for Farnesoid X Receptor (FXR) (AID 2282979); details: HepG2 Attagene TRANS FXR-GAL4 reporter transcription;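 also: hits raise reporter mRNA above DMSO so AC50 marks FXR activation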
Procedure, shortened: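 HepG2 cells transiently transfected with reporter constructs in which a chimeric FXR-GAL4 protein drives a GAL4-UAS reporter; 24 h compound exposure. Reporter mRNA measured by RT-PCR, FAM labelling, HpaI digestion and capillary electrophoresis; gain-of-signal versus DMSO.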

[6] = molecular target: Nuclear receptor subfamily 4 group A member 2 (Homo sapiens) (UniProt P43354); assay: ATG_NURR1_TRANS: Attagene TRANS-FACTORIAL HepG2 Assay for human Nuclear Receptor Related Protein 1 (NURR1) (AID 2282985); details: HepG2 Attagene TRANS reporter, mRNA readout
Procedure, shortened: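 HepG2 cells transiently transfected with NURR1-Gal4 chimera and GAL4-UAS reporter units; after 24 hr compound exposure, reporter mRNA quantified by RT-PCR and capillary electrophoresis; gain of signal fitted against DMSO.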

[7] = molecular target: Transcriptional activator Myb (Homo sapiens) (UniProt P10242); assay: ATG_Myb_CIS: Attagene CIS-FACTORIAL HepG2 Assay for human Myeloblastosis (Myb) Proto-Oncogene Transcription Factor (AID 2282986; active = hit-call score of the fitted dose curve at least 0.9, where 1 is the maximum; inactive = score below 0.9); details: HepG2 Attagene CIS-FACTORIAL Myb reporter transcription; actives raise or lower the signal
Procedure, shortened: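 Transiently transfected HepG2 cells carrying a multiplexed cis-promoter reporter set report endogenous Myb activity after 24 h compound exposure. Reporter mRNA is read by RT-PCR with capillary electrophoresis of fluorescent products, fitted bidirectionally against DMSO.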

[8] = ATG_TAL_CIS: Attagene CIS-FACTORIAL HepG2 Assay for human TAL Basal Promoter (AID 2282966; active = hit-call score of the fitted dose curve at least 0.9, where 1 is the maximum; inactive = score below 0.9;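 also: background control endpoint measuring basal TAL promoter reporter mRNA not a specific factor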); details: HepG2 Attagene cis-factorial TAL promoter reporter; actives raise or lower the signal
Procedure, shortened: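 HepG2 cells were transiently transfected with promoter-driven multiplexed reporter units and dosed for 24 h. Reporter mRNA was measured by RT-PCR with capillary electrophoresis fluorescence; bidirectional fits used DMSO as baseline, serving as a background control.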

[9] = ATG_TGFb_CIS: Attagene CIS-FACTORIAL HepG2 Assay for human Transforming Growth Factor (TGF) (AID 2282967; active = hit-call score of the fitted dose curve at least 0.9, where 1 is the maximum; inactive = score below 0.9); details: HepG2 Attagene CIS TGFb reporter, mRNA transcription; actives raise or lower the signal
Procedure, shortened: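 Bidirectional fitting relative to DMSO gave the endpoint. Underlying data: reporter mRNA from HepG2 cells carrying transiently transfected cis-regulated reporter constructs, harvested 24 h after dosing and analyzed by RT-PCR and capillary electrophoresis.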

[10] = ATG_GAL4_TRANS: Attagene TRANS-FACTORIAL HepG2 Assay for GAL4 (Internal Marker) (AID 2282976); details: HepG2 Attagene TRANS GAL4 internal marker reporter
Procedure, shortened: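 HepG2 cells transiently transfected with multiplexed GAL4-UAS reporter constructs were dosed for 24 h. Reporter mRNA was measured by RT-PCR, 6-FAM primer extension, HpaI digestion and capillary electrophoresis, and gain of signal was fitted relative to DMSO.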

[11] = molecular target: Glucocorticoid receptor (Homo sapiens) (UniProt P04150); assay: ATG_GR_TRANS: Attagene TRANS-FACTORIAL HepG2 Assay for human Glucocorticoid Receptor (GR) (AID 2282978); details: HepG2 Attagene TRANS GR reporter, mRNA transcription;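 also: activators score as hits since higher reporter transcript over DMSO is fitted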
Procedure, shortened: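 HepG2 cells transiently transfected with GAL4-UAS reporter units and exogenous GR-Gal4 chimera, dosed 24 h. Reporter mRNA by RT-PCR, FAM labeling, HpaI digest and capillary electrophoresis; gain-of-signal fit versus DMSO.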

[12] = ATG_M_32_TRANS: Attagene TRANS-FACTORIAL HepG2 Assay for M32 Transcription Factor (Internal Marker) (AID 2282984); details: HepG2 Attagene TRANS M32 internal marker reporter
Procedure, shortened: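 HepG2 cells transiently transfected with GAL4-UAS reporter units, dosed for 24 hours. Reporter mRNA quantified by RT-PCR, 6-FAM labelling, HpaI digestion and capillary electrophoresis; internal-marker signal fitted upward relative to DMSO.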

[13] = molecular target: Estrogen-related receptor gamma (Homo sapiens) (UniProt P62508); assay: ATG_ERRg_TRANS: Attagene TRANS-FACTORIAL HepG2 Assay for human Estrogen-Related Receptor gamma (ERRg) (AID 2282977); details: HepG2 Attagene TRANS reporter, ERRg transactivation;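 also: hits increase reporter signal over DMSO so potencies reflect activators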
Procedure, shortened: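 HepG2 cells transiently transfected with multiplexed GAL4-UAS reporter units driven by chimeric NR-Gal4 proteins; 24 h exposure. Reporter mRNA quantified by RT-PCR, fluorescent labelling, HpaI digestion and capillary electrophoresis; gain of signal vs DMSO.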

[14] = ATG_M_06_TRANS: Attagene TRANS-FACTORIAL HepG2 Assay for M06 Transcription Factor (Internal Marker) (AID 2282983); details: HepG2 Attagene TRANS M06 internal marker reporter;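 also: reporter transcript level by RT-PCR then capillary electrophoresis fluorescence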
Procedure, shortened: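 HepG2 cells transiently transfected with multiplexed GAL4-UAS reporter transcription units; after 24 h compound exposure, reporter mRNA measured by RT-PCR, FAM-labelled primer extension, HpaI digestion and capillary electrophoresis. Gain-of-signal fitted versus DMSO baseline; background control readout.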

[15] = molecular target: Steroid hormone receptor ERR1 (Homo sapiens) (UniProt P11474); assay: ATG_ERRa_TRANS: Attagene TRANS-FACTORIAL HepG2 Assay for human Estrogen-Related Receptor alpha (ERRa) (AID 2282971); details: HepG2 Attagene TRANS reporter, ERRa transactivation
Procedure, shortened: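 HepG2 cells transiently transfected with multiplexed GAL4-UAS reporter units reading chimeric ERRa-Gal4 activity; 24 h compound exposure. Reporter mRNA measured by RT-PCR, 6-FAM labelling, HpaI digest and capillary electrophoresis; gain of signal fitted versus DMSO baseline.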

[16] = molecular target: Oxysterols receptor LXR-beta (Homo sapiens) (UniProt P55055); assay: ATG_LXRb_TRANS: Attagene TRANS-FACTORIAL HepG2 Assay for human Liver X Receptor beta (LXRb) (AID 2282981); details: HepG2 Attagene TRANS GAL4-LXRb reporter, mRNA
Procedure, shortened: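 HepG2 cells transiently transfected with GAL4-UAS reporter units for chimeric NR-Gal4 proteins, dosed for 24 h. Reporter transcripts measured by RT-PCR and capillary electrophoresis; gain-of-signal fitting relative to DMSO.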

[17] = molecular target: Hepatocyte nuclear factor 4-alpha (Homo sapiens) (UniProt P41235); assay: ATG_HNF4a_TRANS: Attagene TRANS-FACTORIAL HepG2 Assay for human Hepatocyte Nuclear Factor 4 alpha (HNF4a) (AID 2282982); details: HepG2 HNF4a transactivation reporter, mRNA readout
Procedure, shortened: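 HepG2 cells transiently transfected with HNF4a-Gal4 chimera and GAL4-UAS reporter units, dosed for 24 h. Reporter mRNA measured by RT-PCR, fluorescent primer extension and capillary electrophoresis; gain-of-signal fitted relative to DMSO.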

[18] = molecular target: Oxysterols receptor LXR-alpha (Homo sapiens) (UniProt Q13133); assay: ATG_LXRa_TRANS: Attagene TRANS-FACTORIAL HepG2 Assay for human Liver X Receptor alpha (LXRa) (AID 2282980); details: HepG2 Attagene TRANS reporter, LXRa transactivation
Procedure, shortened: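 HepG2 cells were transiently transfected with multiplexed reporter units driven by chimeric LXRa–GAL4 fusion proteins, then dosed for 24 h. Reporter mRNA was quantified by RT-PCR, fluorescent labelling and capillary electrophoresis; gain of signal fitted against DMSO baseline.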

[19] = molecular target: Nuclear receptor subfamily 1 group I member 3 (Homo sapiens) (UniProt Q14994); assay: ATG_CAR_TRANS: Attagene TRANS-FACTORIAL HepG2 Assay for human Constitutive Androstane Receptor (CAR) (AID 2282969); details: HepG2 Attagene TRANS-FACTORIAL CAR reporter;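 also: activators raise reporter mRNA above DMSO so AC50 marks induction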
Procedure, shortened: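 HepG2 cells transiently transfected with GAL4-UAS reporter units; TRANS format reads activity of exogenous chimeric NR-Gal4 protein. After 24 h dosing, reporter mRNA quantified by RT-PCR, 6-FAM labelling and capillary electrophoresis; gain of signal fitted against DMSO.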

Measured: AC50

Nuclear receptor subfamily 1 group I member 3 (Homo sapiens), sequence (Q14994 whole entry, looked up, the tested form may be a part): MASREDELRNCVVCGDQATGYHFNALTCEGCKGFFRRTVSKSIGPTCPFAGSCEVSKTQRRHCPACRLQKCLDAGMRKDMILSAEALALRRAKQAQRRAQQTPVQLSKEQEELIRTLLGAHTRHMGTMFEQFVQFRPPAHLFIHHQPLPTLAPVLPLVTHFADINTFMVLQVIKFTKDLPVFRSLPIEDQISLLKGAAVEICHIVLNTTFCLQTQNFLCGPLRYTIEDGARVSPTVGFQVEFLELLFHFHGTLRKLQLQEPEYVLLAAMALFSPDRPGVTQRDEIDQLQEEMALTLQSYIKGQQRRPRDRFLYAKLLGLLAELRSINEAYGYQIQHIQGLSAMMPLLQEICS
Hepatocyte nuclear factor 4-alpha (Homo sapiens), sequence (P41235 whole entry, looked up, the tested form may be a part): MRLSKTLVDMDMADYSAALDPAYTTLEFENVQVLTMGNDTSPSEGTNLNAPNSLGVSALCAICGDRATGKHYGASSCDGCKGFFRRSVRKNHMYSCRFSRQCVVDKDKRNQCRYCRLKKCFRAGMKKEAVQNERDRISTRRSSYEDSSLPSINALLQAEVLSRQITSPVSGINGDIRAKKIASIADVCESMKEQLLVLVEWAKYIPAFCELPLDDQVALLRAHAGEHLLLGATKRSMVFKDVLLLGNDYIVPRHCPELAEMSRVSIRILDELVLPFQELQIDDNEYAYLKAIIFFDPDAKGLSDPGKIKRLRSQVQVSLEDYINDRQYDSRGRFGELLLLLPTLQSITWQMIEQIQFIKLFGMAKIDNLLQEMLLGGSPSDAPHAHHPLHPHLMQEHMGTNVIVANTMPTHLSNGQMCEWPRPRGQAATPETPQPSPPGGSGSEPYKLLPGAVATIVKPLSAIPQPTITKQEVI
Transcriptional activator Myb (Homo sapiens), sequence (P10242 whole entry, looked up): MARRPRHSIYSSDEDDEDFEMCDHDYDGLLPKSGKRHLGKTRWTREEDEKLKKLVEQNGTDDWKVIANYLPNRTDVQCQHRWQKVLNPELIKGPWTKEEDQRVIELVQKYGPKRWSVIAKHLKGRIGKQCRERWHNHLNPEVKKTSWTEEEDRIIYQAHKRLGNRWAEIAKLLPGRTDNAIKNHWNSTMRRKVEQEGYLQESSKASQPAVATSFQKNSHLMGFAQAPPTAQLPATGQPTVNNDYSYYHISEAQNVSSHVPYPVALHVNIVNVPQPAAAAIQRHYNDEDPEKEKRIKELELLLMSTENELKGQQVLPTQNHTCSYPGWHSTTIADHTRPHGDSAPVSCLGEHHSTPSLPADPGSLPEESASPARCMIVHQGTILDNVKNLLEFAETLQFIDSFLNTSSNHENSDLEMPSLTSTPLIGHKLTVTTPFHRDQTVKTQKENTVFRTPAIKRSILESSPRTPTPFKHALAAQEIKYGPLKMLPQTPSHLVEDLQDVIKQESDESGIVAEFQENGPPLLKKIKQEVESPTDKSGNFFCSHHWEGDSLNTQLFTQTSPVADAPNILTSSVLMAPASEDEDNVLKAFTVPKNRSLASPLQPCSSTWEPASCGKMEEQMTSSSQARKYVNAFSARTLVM
Estrogen-related receptor gamma (Homo sapiens), sequence (P62508 whole entry, looked up, the tested form may be a part): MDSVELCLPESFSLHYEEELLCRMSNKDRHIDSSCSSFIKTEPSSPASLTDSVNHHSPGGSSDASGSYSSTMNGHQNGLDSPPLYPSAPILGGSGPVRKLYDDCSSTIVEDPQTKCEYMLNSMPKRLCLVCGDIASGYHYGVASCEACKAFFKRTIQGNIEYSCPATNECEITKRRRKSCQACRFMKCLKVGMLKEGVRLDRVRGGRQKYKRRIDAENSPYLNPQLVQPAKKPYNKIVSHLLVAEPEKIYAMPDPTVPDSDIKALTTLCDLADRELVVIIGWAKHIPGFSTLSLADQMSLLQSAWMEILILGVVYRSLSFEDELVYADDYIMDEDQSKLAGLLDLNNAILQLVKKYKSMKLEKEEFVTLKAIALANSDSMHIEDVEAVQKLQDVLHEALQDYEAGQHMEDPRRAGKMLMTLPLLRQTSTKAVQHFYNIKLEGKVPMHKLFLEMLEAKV
Estrogen receptor (Homo sapiens), sequence (P03372 whole entry, looked up, the tested form may be a part): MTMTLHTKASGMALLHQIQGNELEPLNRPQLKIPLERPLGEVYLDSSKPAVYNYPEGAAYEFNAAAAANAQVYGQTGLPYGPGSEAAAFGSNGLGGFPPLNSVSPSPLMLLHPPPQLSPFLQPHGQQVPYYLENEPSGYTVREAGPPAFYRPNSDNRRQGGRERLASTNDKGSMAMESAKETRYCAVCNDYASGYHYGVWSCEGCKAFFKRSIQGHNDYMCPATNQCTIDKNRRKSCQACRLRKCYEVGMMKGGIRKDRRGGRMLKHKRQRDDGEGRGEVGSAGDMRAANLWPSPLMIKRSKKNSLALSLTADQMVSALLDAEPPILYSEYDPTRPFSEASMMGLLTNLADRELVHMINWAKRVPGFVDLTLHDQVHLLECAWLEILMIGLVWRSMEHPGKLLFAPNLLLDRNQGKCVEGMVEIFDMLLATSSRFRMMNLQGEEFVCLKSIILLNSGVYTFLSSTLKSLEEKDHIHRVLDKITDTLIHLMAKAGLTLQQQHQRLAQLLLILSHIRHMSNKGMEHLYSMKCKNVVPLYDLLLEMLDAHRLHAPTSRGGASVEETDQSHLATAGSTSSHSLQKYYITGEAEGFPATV
Bile acid receptor (Homo sapiens), sequence (Q96RI1 whole entry, looked up, the tested form may be a part): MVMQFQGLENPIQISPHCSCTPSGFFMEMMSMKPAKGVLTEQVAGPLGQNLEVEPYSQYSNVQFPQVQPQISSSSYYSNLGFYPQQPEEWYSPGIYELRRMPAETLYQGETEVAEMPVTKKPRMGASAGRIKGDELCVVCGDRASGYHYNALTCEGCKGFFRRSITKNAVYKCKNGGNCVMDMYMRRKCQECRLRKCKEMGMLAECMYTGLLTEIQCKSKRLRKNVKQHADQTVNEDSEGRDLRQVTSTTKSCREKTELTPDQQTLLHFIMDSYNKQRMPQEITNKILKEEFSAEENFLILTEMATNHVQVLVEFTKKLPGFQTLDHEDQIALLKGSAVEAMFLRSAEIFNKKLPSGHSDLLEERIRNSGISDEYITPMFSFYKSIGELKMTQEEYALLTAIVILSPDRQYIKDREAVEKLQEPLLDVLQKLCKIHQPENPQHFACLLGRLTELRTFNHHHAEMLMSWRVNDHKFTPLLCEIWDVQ
Oxysterols receptor LXR-alpha (Homo sapiens), sequence (Q13133 whole entry, looked up, the tested form may be a part): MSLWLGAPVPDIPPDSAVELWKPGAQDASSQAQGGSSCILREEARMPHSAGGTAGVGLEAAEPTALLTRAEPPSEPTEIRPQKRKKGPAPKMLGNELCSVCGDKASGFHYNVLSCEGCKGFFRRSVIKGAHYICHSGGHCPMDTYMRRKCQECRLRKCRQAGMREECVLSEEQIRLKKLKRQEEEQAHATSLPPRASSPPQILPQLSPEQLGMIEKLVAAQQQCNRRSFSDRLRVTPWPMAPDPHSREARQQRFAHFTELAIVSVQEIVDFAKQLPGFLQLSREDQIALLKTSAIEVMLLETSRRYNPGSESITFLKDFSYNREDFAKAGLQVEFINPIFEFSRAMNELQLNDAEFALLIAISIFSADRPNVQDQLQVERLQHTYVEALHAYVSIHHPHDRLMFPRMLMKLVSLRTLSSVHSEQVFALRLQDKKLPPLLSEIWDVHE
Glucocorticoid receptor (Homo sapiens), sequence (P04150 whole entry, looked up, the tested form may be a part): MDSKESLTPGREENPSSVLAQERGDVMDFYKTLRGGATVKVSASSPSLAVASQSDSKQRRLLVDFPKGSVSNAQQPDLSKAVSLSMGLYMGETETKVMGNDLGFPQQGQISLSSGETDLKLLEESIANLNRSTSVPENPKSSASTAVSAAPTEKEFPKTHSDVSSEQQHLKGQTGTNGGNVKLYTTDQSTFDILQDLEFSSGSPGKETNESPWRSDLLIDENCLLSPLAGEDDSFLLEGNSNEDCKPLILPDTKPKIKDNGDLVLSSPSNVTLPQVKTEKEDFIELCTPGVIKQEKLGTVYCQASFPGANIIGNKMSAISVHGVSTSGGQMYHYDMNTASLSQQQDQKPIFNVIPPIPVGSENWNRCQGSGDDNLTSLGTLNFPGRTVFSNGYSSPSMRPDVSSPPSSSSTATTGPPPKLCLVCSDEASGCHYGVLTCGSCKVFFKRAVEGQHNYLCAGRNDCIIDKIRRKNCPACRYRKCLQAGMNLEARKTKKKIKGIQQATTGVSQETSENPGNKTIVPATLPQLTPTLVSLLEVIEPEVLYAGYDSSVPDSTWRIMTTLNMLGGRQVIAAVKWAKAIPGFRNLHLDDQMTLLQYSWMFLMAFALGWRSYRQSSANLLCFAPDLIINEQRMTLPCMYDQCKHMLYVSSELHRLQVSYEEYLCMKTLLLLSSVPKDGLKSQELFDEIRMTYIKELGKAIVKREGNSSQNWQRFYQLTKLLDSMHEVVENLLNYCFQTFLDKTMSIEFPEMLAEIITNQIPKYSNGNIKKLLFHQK
X-box-binding protein 1 (Homo sapiens), sequence (P17861 whole entry, looked up): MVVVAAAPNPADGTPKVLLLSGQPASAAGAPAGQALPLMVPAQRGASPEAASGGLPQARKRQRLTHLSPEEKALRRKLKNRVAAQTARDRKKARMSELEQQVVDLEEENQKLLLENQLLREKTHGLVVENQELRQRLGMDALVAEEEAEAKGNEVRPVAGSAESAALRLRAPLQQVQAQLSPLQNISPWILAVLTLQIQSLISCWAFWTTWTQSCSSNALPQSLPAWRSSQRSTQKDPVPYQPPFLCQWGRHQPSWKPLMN
Oxysterols receptor LXR-beta (Homo sapiens), sequence (P55055 whole entry, looked up, the tested form may be a part): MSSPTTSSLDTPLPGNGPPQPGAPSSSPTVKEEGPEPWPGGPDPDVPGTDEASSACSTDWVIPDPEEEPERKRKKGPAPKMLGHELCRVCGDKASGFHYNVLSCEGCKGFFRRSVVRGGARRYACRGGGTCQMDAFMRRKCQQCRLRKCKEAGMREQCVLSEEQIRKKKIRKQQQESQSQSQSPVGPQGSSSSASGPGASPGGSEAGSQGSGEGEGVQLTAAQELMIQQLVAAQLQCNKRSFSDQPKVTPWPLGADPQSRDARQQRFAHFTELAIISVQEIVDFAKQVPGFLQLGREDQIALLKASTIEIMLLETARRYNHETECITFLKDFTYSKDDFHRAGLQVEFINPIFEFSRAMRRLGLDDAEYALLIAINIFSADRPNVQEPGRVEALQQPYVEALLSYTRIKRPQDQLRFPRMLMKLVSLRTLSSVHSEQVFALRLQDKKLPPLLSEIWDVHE

CC(=O)/C=C/C1C(C)=CCCC1(C)C (stereo not given)
active: [1] 13.3 µM | [2] 24.2 µM
inactive: [3] | [4] | [5] | [6] | [7]

COC(C=C(C)CCC=C(C)C)OC
active: [1] 76.7 µM
not listed: [13] | [14] | [15] | [16] | [17] | [18] | [19]
inactive: all other assays above

CCCCNC(=S)NCCCC
inactive: [8] | [9] | [1] | [3] | [10] | [13] | [11] | [5] | [14] | [7]

CC1(C)[C@@H]2CC[C@@]1(C)C(=O)C2
inactive: [8] | [9] | [1] | [2] | [15] | [4] | [13] | [12] | [6] | [7]

CC1(C)CC(O)CC(C)(C)N1[O]
not listed: [2] | [4] | [11] | [12] | [13] | [15] | [18] | [19]
inactive: all other assays above

CCOB(OCC)OCC
inactive: [9] | [1] | [3] | [4] | [5] | [14] | [12]

N#CC1(N)CCCCC1
not listed: [2] | [5] | [10] | [13] | [14] | [15] | [19]
inactive: all other assays above

[Cl][Sc]([Cl])[Cl]
inactive: [8] | [9] | [1] | [4] | [13] | [11] | [16] | [17]

CCCCCCCCCC[N+](C)(CCCCCCCCCC)CCC[Si](OC)(OC)OC
inactive: [8] | [9] | [1] | [19] | [4] | [16] | [6]
active: [3] 18 µM | [7] 15.9 µM

CC1=NN(c2ccc(S(=O)(=O)O)cc2)C(=O)C1N=Nc1ccccc1 (stereo not given)
inactive: [8] | [9] | [1] | [19] | [2] | [3] | [16] | [14] | [12] | [7]

CC(=O)C(C)C
inactive: [8] | [9] | [1] | [4] | [10] | [11] | [18] | [17] | [12] | [7]

Nc1ccc(O)c([N+](=O)[O-])c1
inactive: [9] | [1] | [2] | [15] | [3] | [13] | [18] | [16] | [14] | [7]

COC(=O)C=Cc1ccccc1
inactive: [8] | [1] | [19] | [2] | [3] | [18] | [14] | [7]

CC(C)=CCl
not listed: [4] | [10] | [13] | [15] | [17] | [18] | [19]
inactive: all other assays above

Cc1c[nH]c(=O)[nH]c1=O
inactive: [8] | [1] | [3] | [11] | [5] | [16] | [17] | [14] | [7]

Reference: PubChem BioAssay (EPA / NIEHS)
